Measurements reported in the supplement of paper PMC11732987, “Enantioselective OTUD7B fragment discovery through chemoproteomics screening and high-throughput optimisation” (Communications Chemistry, 2025).

Columns and labels:
Assay in all cases: log2 ratio of Biotin-Ahx-Ub-VS probe labelling (fragment/DMSO); higher = less target engagement (more negative = stronger competition), active = hit call of the paper (q ≤ 0.05, log2 ratio ≤ -1)
Details in all cases: compound concentration: 200 uM; treatment time: 3 h
[1] = molecular target: T1, USP19 (UniProt O94966)
T1 sequence (whole entry): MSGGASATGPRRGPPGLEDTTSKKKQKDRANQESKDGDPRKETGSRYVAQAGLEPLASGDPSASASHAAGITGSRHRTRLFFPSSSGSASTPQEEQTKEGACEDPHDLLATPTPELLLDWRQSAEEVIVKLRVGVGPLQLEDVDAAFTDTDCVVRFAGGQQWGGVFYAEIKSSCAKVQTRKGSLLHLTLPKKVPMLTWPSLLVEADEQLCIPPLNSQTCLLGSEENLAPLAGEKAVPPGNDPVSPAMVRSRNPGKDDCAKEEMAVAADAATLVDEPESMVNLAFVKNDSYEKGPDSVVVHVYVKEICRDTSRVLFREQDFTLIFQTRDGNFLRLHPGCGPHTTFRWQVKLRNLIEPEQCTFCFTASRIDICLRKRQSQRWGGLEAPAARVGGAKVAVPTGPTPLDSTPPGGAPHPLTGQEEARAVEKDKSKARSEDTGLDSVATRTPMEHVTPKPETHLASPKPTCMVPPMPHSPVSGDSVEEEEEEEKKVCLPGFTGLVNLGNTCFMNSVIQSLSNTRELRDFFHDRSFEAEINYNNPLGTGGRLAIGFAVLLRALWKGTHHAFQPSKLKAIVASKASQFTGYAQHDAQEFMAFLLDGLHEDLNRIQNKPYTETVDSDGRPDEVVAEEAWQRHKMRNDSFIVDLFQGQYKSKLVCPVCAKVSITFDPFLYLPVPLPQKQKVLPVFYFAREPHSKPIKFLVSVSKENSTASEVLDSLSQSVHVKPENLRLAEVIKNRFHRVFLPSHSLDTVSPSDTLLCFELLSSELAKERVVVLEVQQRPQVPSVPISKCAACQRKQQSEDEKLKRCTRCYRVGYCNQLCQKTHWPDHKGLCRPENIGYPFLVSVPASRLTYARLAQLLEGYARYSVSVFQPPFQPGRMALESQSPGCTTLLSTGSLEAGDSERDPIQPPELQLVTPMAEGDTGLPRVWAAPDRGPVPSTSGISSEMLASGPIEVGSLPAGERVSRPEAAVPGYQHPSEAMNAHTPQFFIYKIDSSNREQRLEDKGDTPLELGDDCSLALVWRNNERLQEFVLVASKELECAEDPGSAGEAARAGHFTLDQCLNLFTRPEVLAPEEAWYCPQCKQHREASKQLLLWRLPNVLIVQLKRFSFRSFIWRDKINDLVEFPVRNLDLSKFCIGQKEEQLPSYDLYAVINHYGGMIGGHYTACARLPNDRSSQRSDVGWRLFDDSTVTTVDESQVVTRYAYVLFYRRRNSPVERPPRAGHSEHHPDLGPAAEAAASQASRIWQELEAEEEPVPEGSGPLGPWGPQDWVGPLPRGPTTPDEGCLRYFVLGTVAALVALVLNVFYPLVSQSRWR
Outline: (§1)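 HEK293T lysate, 495 µg per sample in Tris/CHAPS/IGEPAL buffer with protease inhibitors, was treated in triplicate with fragment at 200 µM or vehicle for 3 h and then with Biotin-Ahx-Ub-VS at 0.5 µM final for 1 h. Labelled DUBs were NeutrAvidin-enriched, digested with LysC and trypsin, and run by diaPASEF LC-MS/MS. Spectronaut label-free quantities were global-median-normalised, and values are average log2 fragment/vehicle ratios by unpaired t-test on proteins with ≥2 unique peptides.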

[2] = molecular target: T2, USP22 (UniProt Q9UPT9)
T2 sequence (whole entry): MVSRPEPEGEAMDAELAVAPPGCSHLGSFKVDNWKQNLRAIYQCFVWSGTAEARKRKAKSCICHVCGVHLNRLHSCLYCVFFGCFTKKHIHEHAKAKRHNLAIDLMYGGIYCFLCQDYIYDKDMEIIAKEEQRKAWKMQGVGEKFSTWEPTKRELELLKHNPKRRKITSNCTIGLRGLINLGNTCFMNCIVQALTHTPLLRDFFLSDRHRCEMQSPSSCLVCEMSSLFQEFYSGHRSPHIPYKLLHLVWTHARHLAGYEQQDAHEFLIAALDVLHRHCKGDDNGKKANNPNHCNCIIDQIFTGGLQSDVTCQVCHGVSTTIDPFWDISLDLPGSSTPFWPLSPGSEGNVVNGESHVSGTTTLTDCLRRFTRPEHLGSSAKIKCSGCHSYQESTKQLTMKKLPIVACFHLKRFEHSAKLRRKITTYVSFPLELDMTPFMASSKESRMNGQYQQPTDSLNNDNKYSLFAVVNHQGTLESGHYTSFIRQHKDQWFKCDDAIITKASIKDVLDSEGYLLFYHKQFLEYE
Outline: as §1

[3] = molecular target: USP24 (UniProt Q9UPU5)
USP24, sequence (Q9UPU5 whole entry): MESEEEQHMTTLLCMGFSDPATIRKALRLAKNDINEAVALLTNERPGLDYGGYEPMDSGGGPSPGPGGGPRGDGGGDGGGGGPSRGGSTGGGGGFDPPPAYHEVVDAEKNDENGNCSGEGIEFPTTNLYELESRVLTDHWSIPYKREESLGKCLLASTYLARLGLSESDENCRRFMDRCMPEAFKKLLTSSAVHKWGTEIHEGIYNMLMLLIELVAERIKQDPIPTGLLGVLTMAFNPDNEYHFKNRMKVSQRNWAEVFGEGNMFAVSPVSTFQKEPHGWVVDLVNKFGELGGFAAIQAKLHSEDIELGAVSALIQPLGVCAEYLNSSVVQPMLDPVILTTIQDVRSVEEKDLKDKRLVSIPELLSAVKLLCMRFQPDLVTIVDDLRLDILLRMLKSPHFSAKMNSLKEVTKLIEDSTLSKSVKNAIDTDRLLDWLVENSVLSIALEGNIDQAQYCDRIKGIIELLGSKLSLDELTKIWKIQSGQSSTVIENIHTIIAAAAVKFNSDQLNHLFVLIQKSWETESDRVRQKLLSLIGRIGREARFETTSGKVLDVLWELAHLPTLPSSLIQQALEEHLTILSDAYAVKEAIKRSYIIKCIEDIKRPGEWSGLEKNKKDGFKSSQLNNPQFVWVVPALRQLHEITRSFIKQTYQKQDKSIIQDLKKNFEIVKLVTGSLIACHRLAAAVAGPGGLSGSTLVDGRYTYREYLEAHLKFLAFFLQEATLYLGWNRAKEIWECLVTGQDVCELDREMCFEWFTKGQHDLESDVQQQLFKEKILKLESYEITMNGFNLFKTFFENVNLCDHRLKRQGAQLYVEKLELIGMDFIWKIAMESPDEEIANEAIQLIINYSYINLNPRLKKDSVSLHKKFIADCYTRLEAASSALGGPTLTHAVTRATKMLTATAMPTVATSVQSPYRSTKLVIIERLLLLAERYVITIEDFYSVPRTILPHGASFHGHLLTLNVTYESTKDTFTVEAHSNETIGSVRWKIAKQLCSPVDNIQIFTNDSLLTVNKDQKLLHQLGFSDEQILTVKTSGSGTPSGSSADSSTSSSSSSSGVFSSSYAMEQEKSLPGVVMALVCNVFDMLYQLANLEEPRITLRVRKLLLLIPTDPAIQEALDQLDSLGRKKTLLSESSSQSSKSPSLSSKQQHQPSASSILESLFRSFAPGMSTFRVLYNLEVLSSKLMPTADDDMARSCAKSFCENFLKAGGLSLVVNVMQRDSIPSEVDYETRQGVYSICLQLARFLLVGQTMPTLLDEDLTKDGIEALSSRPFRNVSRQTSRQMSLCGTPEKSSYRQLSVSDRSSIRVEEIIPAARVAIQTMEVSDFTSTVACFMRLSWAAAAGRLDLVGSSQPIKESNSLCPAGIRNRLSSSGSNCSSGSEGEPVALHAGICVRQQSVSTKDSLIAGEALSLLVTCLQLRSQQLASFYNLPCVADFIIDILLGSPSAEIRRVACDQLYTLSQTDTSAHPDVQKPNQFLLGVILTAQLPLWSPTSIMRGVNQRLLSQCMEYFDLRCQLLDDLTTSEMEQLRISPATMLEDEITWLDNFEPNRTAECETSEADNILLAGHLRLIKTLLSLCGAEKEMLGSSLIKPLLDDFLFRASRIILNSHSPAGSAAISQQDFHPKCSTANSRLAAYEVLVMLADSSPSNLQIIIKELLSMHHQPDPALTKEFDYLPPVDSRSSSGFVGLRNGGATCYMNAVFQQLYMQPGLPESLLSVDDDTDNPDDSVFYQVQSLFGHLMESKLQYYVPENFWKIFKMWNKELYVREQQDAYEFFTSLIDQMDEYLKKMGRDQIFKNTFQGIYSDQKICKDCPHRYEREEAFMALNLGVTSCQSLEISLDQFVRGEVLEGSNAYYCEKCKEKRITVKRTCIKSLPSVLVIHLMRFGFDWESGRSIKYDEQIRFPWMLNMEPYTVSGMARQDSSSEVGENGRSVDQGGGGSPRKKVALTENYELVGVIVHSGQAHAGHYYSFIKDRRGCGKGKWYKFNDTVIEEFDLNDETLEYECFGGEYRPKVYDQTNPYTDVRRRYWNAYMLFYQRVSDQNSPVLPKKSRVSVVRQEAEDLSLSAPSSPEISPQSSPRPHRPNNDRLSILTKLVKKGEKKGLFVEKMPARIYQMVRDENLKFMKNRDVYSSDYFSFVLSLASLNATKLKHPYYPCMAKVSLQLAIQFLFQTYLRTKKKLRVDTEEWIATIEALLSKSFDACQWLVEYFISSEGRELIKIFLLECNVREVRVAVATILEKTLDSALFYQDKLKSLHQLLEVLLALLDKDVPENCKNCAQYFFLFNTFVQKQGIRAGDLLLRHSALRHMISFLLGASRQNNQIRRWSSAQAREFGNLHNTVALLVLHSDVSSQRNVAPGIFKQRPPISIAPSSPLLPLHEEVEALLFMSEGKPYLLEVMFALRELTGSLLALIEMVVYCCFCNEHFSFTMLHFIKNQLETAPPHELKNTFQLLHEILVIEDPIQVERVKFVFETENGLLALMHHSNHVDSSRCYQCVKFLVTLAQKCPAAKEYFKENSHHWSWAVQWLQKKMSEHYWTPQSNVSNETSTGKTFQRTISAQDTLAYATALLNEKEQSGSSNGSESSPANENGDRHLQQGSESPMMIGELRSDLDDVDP
Outline: as §1

[4] = molecular target: T3, USP25 (UniProt Q9UHP3)
T3 sequence (whole entry): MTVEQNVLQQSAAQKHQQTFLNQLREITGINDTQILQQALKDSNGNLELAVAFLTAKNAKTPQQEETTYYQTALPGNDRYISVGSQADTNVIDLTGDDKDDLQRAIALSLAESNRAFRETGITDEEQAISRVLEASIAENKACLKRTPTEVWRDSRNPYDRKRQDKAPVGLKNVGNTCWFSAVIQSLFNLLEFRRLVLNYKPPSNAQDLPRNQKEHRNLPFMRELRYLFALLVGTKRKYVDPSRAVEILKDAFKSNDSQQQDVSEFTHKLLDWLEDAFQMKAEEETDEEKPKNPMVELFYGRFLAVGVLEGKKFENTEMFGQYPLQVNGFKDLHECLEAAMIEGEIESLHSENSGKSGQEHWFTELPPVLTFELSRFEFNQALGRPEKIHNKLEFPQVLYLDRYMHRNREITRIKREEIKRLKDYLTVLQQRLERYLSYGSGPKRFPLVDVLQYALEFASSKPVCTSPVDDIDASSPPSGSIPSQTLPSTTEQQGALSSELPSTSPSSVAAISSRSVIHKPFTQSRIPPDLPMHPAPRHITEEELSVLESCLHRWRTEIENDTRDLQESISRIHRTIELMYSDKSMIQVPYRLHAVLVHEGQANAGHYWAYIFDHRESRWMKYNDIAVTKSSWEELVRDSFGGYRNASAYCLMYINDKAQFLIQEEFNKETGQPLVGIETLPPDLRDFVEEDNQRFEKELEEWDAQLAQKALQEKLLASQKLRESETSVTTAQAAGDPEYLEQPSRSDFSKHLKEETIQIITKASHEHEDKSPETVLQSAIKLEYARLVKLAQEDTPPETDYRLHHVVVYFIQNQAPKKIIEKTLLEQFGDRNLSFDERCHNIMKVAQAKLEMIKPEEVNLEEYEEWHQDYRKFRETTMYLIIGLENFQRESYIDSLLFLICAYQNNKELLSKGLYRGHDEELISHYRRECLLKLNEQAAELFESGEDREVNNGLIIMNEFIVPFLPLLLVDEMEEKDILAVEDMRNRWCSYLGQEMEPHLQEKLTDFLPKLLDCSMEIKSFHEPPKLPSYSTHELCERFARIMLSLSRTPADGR
Outline: as §1

[5] = molecular target: T4, USP28 (UniProt Q96RU2)
T4 sequence (whole entry): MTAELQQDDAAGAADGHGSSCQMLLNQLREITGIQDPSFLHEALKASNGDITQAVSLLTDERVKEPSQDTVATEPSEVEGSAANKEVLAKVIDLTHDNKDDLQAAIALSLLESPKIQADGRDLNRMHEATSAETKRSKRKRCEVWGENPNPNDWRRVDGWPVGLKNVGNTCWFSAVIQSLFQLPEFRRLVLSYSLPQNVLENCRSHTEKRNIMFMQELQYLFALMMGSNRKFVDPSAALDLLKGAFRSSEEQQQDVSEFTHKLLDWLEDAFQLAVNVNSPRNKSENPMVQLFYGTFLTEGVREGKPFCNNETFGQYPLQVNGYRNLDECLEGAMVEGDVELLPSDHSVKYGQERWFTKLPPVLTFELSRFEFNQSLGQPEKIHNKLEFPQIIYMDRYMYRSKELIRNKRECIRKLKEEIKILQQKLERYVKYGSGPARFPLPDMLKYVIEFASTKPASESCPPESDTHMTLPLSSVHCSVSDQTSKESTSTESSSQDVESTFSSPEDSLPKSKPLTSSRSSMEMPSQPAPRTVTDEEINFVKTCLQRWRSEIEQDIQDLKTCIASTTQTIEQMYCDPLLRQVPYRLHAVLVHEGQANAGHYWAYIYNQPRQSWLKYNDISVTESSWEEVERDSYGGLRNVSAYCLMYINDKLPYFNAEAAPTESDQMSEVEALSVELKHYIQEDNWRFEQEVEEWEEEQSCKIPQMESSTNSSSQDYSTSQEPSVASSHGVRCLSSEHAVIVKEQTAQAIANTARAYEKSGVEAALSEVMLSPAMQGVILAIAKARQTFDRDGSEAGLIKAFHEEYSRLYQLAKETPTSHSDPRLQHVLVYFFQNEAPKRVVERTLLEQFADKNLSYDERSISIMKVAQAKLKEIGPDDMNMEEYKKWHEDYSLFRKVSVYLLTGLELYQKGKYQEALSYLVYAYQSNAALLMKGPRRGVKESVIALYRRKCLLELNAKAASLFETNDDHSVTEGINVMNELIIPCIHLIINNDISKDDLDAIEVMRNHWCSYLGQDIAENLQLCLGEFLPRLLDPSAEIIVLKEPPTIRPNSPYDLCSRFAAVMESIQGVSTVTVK
Outline: as §1

Measured: log2 ratio of Biotin-Ahx-Ub-VS probe labelling

CC1(NC(=O)CCl)CCS(=O)(=O)C1 (stereo not given)
inactive: [1] -0.59 | [2] -0.238 | [3] -0.659 | [4] -0.695 | [5] -0.835
